D1 PAM = human D1 dopamine receptor positive modulation | P21728 | HEK293 TREx D1 cells, calcium flux, dopamine EC20 potentiation | potentiation, % at 10 µM | 0.036% of 360,000 active | AID 504651; in the data active = potentiation above about 30%; also: 0% is about no effect
Target sequence (P21728 whole entry, looked up): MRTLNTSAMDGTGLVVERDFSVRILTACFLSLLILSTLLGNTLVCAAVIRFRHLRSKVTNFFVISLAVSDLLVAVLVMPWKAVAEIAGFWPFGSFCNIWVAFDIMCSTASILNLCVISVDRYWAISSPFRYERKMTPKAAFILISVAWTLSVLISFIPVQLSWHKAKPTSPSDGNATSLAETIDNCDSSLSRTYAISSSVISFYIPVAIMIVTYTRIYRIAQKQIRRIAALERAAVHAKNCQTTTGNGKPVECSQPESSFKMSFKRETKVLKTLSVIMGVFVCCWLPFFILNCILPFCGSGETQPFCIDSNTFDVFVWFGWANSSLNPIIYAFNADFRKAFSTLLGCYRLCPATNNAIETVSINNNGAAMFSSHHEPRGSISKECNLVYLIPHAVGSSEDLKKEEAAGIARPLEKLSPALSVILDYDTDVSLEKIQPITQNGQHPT
D1 ag = human D1 receptor agonism; 1% of 360,000 active; activation, % at 2 µM; HEK293 T-REx D1 cells, calcium flux, agonist mode; P21728; also: 0% is about no effect
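Agonism was scored from calcium flux recorded over 180 s (1 read/s) after pintool compound addition, following a 10-cycle baseline. Cells were inducible force-coupled HEK293 TREx D1, plated overnight at 30 C and loaded with no-wash calcium dye.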
TRHR ag = TRH receptor (human) agonism | TRHR cells, calcium flux fluo-8, FDSS agonist mode | activation, % at 2 µM | P34981 | 0.18% of 360,000 active; also: 0% is about no effect
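Agonist-mode FDSS calcium read (Ex 480/Em 530, 1 s cycles) in 1536-well TRHR cells with fluo-8 dye, after 10-cycle baseline and 23 nL compound addition; TRH at EC20 (10 nM final) added afterwards for the enhancer phase.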
GRP78 ERSR act = ER stress response induction in glioma; 0.02% of 420,000 active; Potency, µM, inactives show at the top dose activation, most hits filed as activators; U87-MG GRP78 promoter luciferase reporter, 16 h; active = well fitted activation curve with a large enough effect; inconclusive = small, poorly fitted or top-dose-only effect; inactive = no such curve, though single readings can be large or run the other way; also: potency is read from the fitted curve at half-maximal effect; series mostly up to about 76 µM; % of control where 0% means no effect; nearly all actives have a fitted effect of over 35% in size
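ERSR induction read as luciferase luminescence (Bright-Glo, 10 min at room temperature) in stably transfected human U87-MG glioma cells exposed to compounds for 16 h, using GRP78 as sensor.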
D1 antagonist = blocks dopamine activation of the human D1 receptor. P21728. HEK293 TREx D1 cells, calcium flux, dopamine EC80; hits give low values. activity change, negative = inhibition, % at 10 µM. 3.2% of 360,000 active; in the data active = activity change below about -30%; also: % is scaled to controls: 0 for no effect and ±100 for the full control effect
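Compound effects on dopamine-evoked calcium signalling were measured in tetracycline-induced HEK293 Trex D1 cells. Dopamine at EC80 followed a 180 s compound pre-read, and fluorescence was tracked kinetically for 180 s more.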
TRHR enhancer = TRH receptor (human) allosteric enhancement | P34981 | TRHR cells, fluo-8 calcium fluorescence, EC20 TRH enhancement | enhancement, % at 2 µM | 0.66% of 360,000 active; in the data active = enhancement above about 30%; also: 0% is about no effect
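TRHR-expressing cells loaded with fluo-8 calcium dye were read kinetically (ex 480/em 530) during compound addition, then stimulated with an EC20 of TRH (10 nM final). Enhancement of the Gq-mediated intracellular calcium response was scored.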
* = called active by the depositor; u = inconclusive; x = no result shown. Most compounds without a hit are left out; they make up all but 4% or so of the library. Rule as the data show it, unless noted: active = activation above about 30%; inactive = the rest.

SMILES	D1 PAM	D1 ag	TRHR ag	GRP78 ERSR act	D1 antagonist	TRHR enhancer
CCOc1ccccc1Cn1c(=O)sc2ccccc21	-1	2	-1	-2%	-2	-1
Cc1ccc(S(=O)(=O)N/N=C/c2c[nH]c3ccccc23)cc1	-8	9	0	-3%	-49*	4
O=C(Nc1nc2c(s1)CN(Cc1ccccc1)CC2)c1cccc(S(=O)(=O)N2CCc3ccccc32)c1	-10	73*	46*	-2%	-3	-5
Cc1ccc(S(=O)(=O)N(CC(=O)NC2CC3CCC2C3)c2ccccc2)cc1 (stereo not given)	x	x	x	-2%	x	x
NS(=O)(=O)c1ccc(NC(=O)CSc2nc3ccccc3[nH]2)cc1	-15	3	0	-1%	-84*	4
O=C(c1cccc(Cn2cccn2)c1)N1CCC(n2c(C3CCCO3)nc3cc(C(F)(F)F)ccc32)CC1 (stereo not given)	x	x	x	10%	x	x
Cc1cc(C(=O)OCC(=O)N2CC(C)OC(C)C2)c(C)n1-c1ccccc1 (stereo not given)	x	7	0	-4%	-65*	5
COc1cc2c(=O)n(CC3CCCO3)c(=O)n(CC(=O)Nc3cccc(Cl)c3)c2cc1OC (stereo not given)	-3	0	-1	-5%	-44*	-10
CCOC(=O)C1CCN(Cc2ccc(OC)c(C)c2OC)CC1	-2	1	0	-6%	8	1
CC(C)(C)c1cc(NC(=O)CSc2nnc(NCc3ccccc3)s2)n(-c2ccccc2)n1	1	-2	0	-3%	11	-5
CC(C)(C)OC(=O)NC(Cc1ccccc1)C(=O)NC1COC2CC(n3cc(F)c(=O)[nH]c3=O)OC12 (stereo not given)	x	x	x	-5%	x	x
COC(=O)C/C=C\[C@@H](C)[C@@H](/C=N\OC[C@@H]1O[C@H](c2ccccc2)C=C[C@@H]1Oc1ccc(OC)cc1)OC	x	x	x	-4%	x	x
CCn1nc(C)cc1C(=O)NC1CC(C)(C)Cc2c1cnn2-c1cccc(F)c1 (stereo not given)	-14	0	0	1%	-64*	-8
Cc1nc2scc(C)n2c(=O)c1S(=O)(=O)N1CCN(c2ccc([N+](=O)[O-])cc2)CC1	-6	0	1	-6%	-53*	6
COc1ccc(N2CCN(C(=O)CNC(=O)c3ccco3)CC2)cc1	-2	1	1	-4%	-80*	0
Cc1ccc(C)c2sc(NC(=O)CN3C(=O)CCC3=O)nc12	7	3	-1	1%	-45*	19
O=C(c1ccco1)N1CCN(C(=S)Nc2ccccc2C(F)(F)F)CC1	-1	2	1	-4%	4	14
N=c1c2c(n(Cc3ccc(F)cc3)c3c1CCC3)CCCC2	-9	3	0	-3%	-30*	-2
CC(C)(C)C(=O)NC(=S)NNC(=O)c1ccc(-c2ccccc2)cc1	30	262*	58*	u	x	-3
CC(=O)N(O)C/C=C/c1cccc(Oc2ccccc2)c1	x	x	x	-7%	x	x
C=COCCNC(=O)Nc1ccc(Cl)c(Cl)c1	-2	47*	-1	1%	-57*	15
Cc1cccc(NS(=O)(=O)c2ccc3c(c2)CCN3C(=O)C2CCC2)c1	0	9	-1	-3%	-25	-2
CCC(=O)OC1CCC2C3CCc4cc(O)ccc4C3CCC12C (stereo not given)	x	x	x	-5%	x	x
O=C1CCCC2=C1C(c1ccc(Cl)cc1)N=C(Nc1nc3ccccc3o1)N2 (stereo not given)	x	x	x	0%	x	x
CCOC(=O)c1c(C)[nH]c(C(=O)N(C)CC(=O)Nc2ccc(OC)cc2)c1C	4	1	0	-9%	-68*	7
SMILES	D1 PAM	D1 ag	TRHR ag	GRP78 ERSR act	D1 antagonist	TRHR enhancer
CCc1ccc(NC(=O)Cn2c(=O)n(-c3cc(OC)c(OC)c(OC)c3)c(=O)c3ccccc32)cc1	0	-1	1	-4%	-10	-5
CC(C)(C)NC(=O)CN(Cc1ccc2c(c1)OCO2)C(=O)CCC(=O)Nc1nccs1	-5	1	0	-4%	-9	36*
Cc1c(C(=O)NCc2ccc3c(c2)OCO3)sc2nc(-c3ccc(F)cc3)cn12	-12	4	0	0%	-42*	3
COc1cccc(CNC(=O)c2ccc3nc(CCc4ccccc4)oc3c2)c1OC	-2	48*	0	10%	-32*	0
COc1ccc(N2CCN(CCCNC(=O)C3COc4ccccc4C3)CC2)cc1 (stereo not given)	-1	13	0	-1%	-19	8
O=C(COC(=O)CNC(=O)c1ccc(Cl)cc1Cl)Nc1cccc(S(=O)(=O)N2CCCC2)c1	-7	5	0	-3%	-32*	-4
CCOC(=O)C1CCC(CN(Cc2c(Cl)cccc2Cl)S(=O)(=O)c2ccc(Cl)cc2)CC1 (stereo not given)	-2	5	1	1%	11	2
CCN(CC)C1=NS(=O)(=O)c2cc([N+](=O)[O-])ccc21	-2	-1	0	-4%	15	34*
O=C(COC(=O)CNC(=O)c1ccccc1Cl)Nc1ccccc1Cl	3	-1	-3	-2%	-1	-1
O=C(CCCN1C(=O)/C(=C\c2cccs2)SC1=S)Nc1ccc(O)cc1	-2	4	0	-5%	-33*	3
CC1Sc2ccc(S(=O)(=O)CCC(=O)N3CCN(c4cccc(Cl)c4)CC3)cc2NC1=O (stereo not given)	5	10	-1	-1%	-42*	0
CCOc1ccc(C(=O)/C=C/c2cn(CC(O)CN3CCc4ccccc43)c3ccccc23)cc1 (stereo not given)	-5	12	3	-5%	-20	1
CC(C)c1nc(SCC(=O)Nc2ccc(N3CCOCC3)cc2)c2ccccc2n1	-3	1	0	-2%	-18	-1
COc1ccccc1CNC(=O)c1cc2c(s1)-c1ccccc1OC2	-6	4	0	3%	-20	14
COc1ccc(-c2cnnn2-c2ccc(NC(=O)c3ccc(S(=O)(=O)N4CCCCC4)cc3)cc2)cc1OC	-8	6	1	-2%	-34*	-6
COc1cc(C(=O)O[C@H]2C/C(C)=C/CC/C(C)=C/[C@@H](O)C2C(C)C)ccc1O (stereo not given in full)	x	x	x	-8%	x	x
Cc1cc(/C=C\c2nc(O)c([N+](=O)[O-])c(=O)[nH]2)c(C)n1-c1ccccc1	-8	3	-1	-4%	-7	-6
Cc1ccc2[nH]c(C(=O)N3CCCC(Nc4ccc(F)cc4)C3)cc2c1 (stereo not given)	-8	3	1	-2%	-30*	4
Cc1cccc(CN2C[C@H](Sc3ccccn3)C[C@H]2C(=O)Nc2ccc3sc(C)nc3c2)c1	x	x	x	-5%	x	x
Cc1ccc(CNc2ccc(S(=O)(=O)N3CCOCC3)cc2[N+](=O)[O-])cc1	2	6	0	-3%	-57*	-3

Compound activity deposited in PubChem BioAssay by National Center for Advancing Translational Sciences (NCATS).
